Laboratory results from PubChem BioAssay AID1159580 (chemical genetic matrix, 2015).
Screen size: about 5,500 compounds; about 2,000 (36%) were called active. About 18% were inconclusive and are not listed. No stated cut-off is given here; in the data, active means normalized growth mostly below about 0.91 (no sharp cut-off); inconclusive means no clear call, values can overlap the other calls; inactive means mostly above about 0.92. Some of the results follow.

Experiment: chemical genetic growth profiling, strain panel (AID 1159580);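 further: tested at 20 µM; growth read once vehicle control cultures reached saturation at 30 °C; 1 = growth at the plate median or of vehicle wells; lower values mean less growth of the strain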
Conditions: growth OD
[1] = S. cerevisiae deletion strains, locus YAL013W, strain DEP1, hits give low values
[2] = S. cerevisiae deletion strains, locus YBR229C, strain ROT2, hits give low values
[3] = S. cerevisiae deletion strains, locus YDL101C, strain DUN1, hits give low values
[4] = S. cerevisiae deletion strains, locus YDL134C, strain PPH21, hits give low values
[5] = S. cerevisiae deletion strains, locus YDR150W, strain NUM1, hits give low values
[6] = S. cerevisiae deletion strains, locus YEL061C, strain CIN8, hits give low values
[7] = S. cerevisiae deletion strains, locus YGR078C, strain PAC10, hits give low values
[8] = S. cerevisiae deletion strains, locus YHR030C, strain SLT2, hits give low values
[9] = S. cerevisiae deletion strains, locus YHR087W, strain rtc3, hits give low values
[10] = S. cerevisiae deletion strains, locus YJR043C, strain POL32, hits give low values
[11] = S. cerevisiae deletion strains, locus YJR075W, strain HOC1, hits give low values
[12] = S. cerevisiae deletion strains, locus YLR039C, strain RIC1, hits give low values
[13] = S. cerevisiae deletion strains, locus YLR058C, strain SHM2 (second series), hits give low values
[14] = S. cerevisiae deletion strains, locus YLR085C, strain ARP6, hits give low values
[15] = S. cerevisiae deletion strains, locus YLR262C, strain YPT6, hits give low values
[16] = S. cerevisiae deletion strains, locus YML094W, strain GIM5, hits give low values
[17] = S. cerevisiae deletion strains, locus YMR219W, strain ESC1, hits give low values
[18] = S. cerevisiae deletion strains, locus YMR263W, strain SAP30, hits give low values
[19] = S. cerevisiae deletion strains, locus YNL153C, strain GIM3, hits give low values
[20] = S. cerevisiae deletion strains, locus YNL298W, strain CLA4 (second series), hits give low values
[21] = S. cerevisiae deletion strains, locus YNL322C, strain KRE1, hits give low values
[22] = S. cerevisiae deletion strains, locus YNR030W, strain Alg12, hits give low values
[23] = S. cerevisiae deletion strains, locus YOL006C, strain TOP1, hits give low values
[24] = S. cerevisiae deletion strains, locus YPL055C, strain LGE1, hits give low values
[25] = S. cerevisiae deletion strains, locus YPL241C, strain CIN2, hits give low values
[26] = S. cerevisiae deletion strains, locus YPR135W, strain CTF4, hits give low values
[27] = S. cerevisiae strains, strain wild type, hits give low values
[28] = S. cerevisiae deletion strains, locus YMR307W, strain GAS1, hits give low values

Measured: normalized growth

Cc1ccc(-c2csc(CC#N)n2)cc1C
inactive: [1] 0.987 | [2] 0.961 | S. cerevisiae deletion strains, locus YCL061C, strain MRC1, hits give low values 0.912 | [3] 0.963 | [4] 0.977 | [5] 0.989 | [6] 0.951 | [7] 0.951 | [8] 0.716 | [9] 0.97 | [10] 0.97 | [11] 0.914 | [13] 0.961 | [14] 0.823 | [16] 0.944 | [17] 0.961 | [18] 0.974 | [19] 0.929 | [20] 0.882 | [21] 0.962 | [22] 0.962 | [23] 0.758 | [24] 0.946 | [25] 0.859 | [26] 0.801 | [27] 0.969
active: [12] 0.774 | [15] 0.78

S=c1nc2[nH]c3ccccc3c2n[nH]1
inactive: [1] 0.98 | [2] 0.982 | [3] 0.985 | [4] 0.973 | [5] 1.01 | [6] 1 | [7] 0.976 | [8] 0.962 | [9] 1.04 | [10] 0.974 | [11] 1 | [12] 0.996 | [13] 0.99 | [14] 0.927 | [15] 0.995 | [16] 0.978 | [17] 0.994 | [18] 1.03 | [19] 0.977 | [20] 0.944 | [21] 0.991 | [22] 0.972 | [23] 1 | [24] 1 | [25] 0.974 | [26] 0.916 | [27] 0.984

CNC(=O)[C@H]1O[C@@H](n2cnc3c(NCc4cccc(I)c4)ncnc32)C(O)[C@H]1O (stereo partly drawn)
inactive: S. cerevisiae deletion strains, locus YAL040C, strain CLN3, hits give low values 0.988 | S. cerevisiae deletion strains, locus YCL061C, strain MRC1 (second series), hits give low values 0.998 | S. cerevisiae deletion strains, locus YDR363W, strain ESC2, hits give low values 1.01 | S. cerevisiae deletion strains, locus YER002W, strain NOP16, hits give low values 0.993 | [7] 1.01 | [18] 0.999 | [28] 0.992 | S. cerevisiae deletion strains, locus YNL128W, strain TEP1, hits give low values 0.994 | S. cerevisiae deletion strains, locus YNL175C, strain NOP13, hits give low values 1.01 | S. cerevisiae deletion strains, locus YNL197C, strain WHI3, hits give low values 0.998 | S. cerevisiae deletion strains, locus YNL224C, strain SQS1, hits give low values 1.02 | [21] 0.992 | S. cerevisiae deletion strains, locus YOR083W, strain WHI5 (second series), hits give low values 0.991 | [24] 1.01 | [25] 1

O=C(O)c1cncc(C#Cc2ccccc2)c1
inactive: [1] 0.982 | [2] 0.976 | [3] 0.991 | [4] 1.01 | [5] 1.01 | [6] 1 | [7] 0.957 | S. cerevisiae deletion strains, locus YGR229C, strain SMI1, hits give low values 0.957 | [8] 0.956 | [9] 1 | [10] 0.957 | [11] 0.961 | [12] 0.976 | [13] 0.949 | [14] 1.04 | [15] 0.996 | [16] 1.02 | [17] 0.972 | [18] 0.981 | [28] 1.03 | [19] 0.931 | [20] 0.991 | [21] 0.971 | [22] 0.989 | [24] 1 | [25] 1.01 | [26] 0.935

O=C(Nc1cccc(C(F)(F)F)c1)c1cncc(C#Cc2ccccc2)c1
active: [8] 0.847
inactive: S. cerevisiae deletion strains, locus YAR019C, strain CDC15, hits give low values 0.971 | S. cerevisiae deletion strains, locus YBL105C, strain PKC1, hits give low values 0.98 | S. cerevisiae deletion strains, locus YBR135W, strain CKS1, hits give low values 0.983 | S. cerevisiae deletion strains, locus YBR136W, strain MEC1, hits give low values 0.982 | S. cerevisiae deletion strains, locus YBR160W, strain CDC28, hits give low values 0.983 | S. cerevisiae deletion strains, locus YDL017W, strain CDC7, hits give low values 0.983 | S. cerevisiae deletion strains, locus YDL028C, strain MPS1, hits give low values 0.978 | [3] 0.987 | S. cerevisiae deletion strains, locus YDL108W, strain KIN28, hits give low values 0.984 | S. cerevisiae deletion strains, locus YDL132W, strain cdc53, hits give low values 0.983 | S. cerevisiae deletion strains, locus YDL214C, strain PRR2, hits give low values 0.905 | S. cerevisiae deletion strains, locus YDR052C, strain DBF4, hits give low values 0.983 | S. cerevisiae deletion strains, locus YDR054C, strain cdc34, hits give low values 0.963 | S. cerevisiae deletion strains, locus YDR226W, strain ADK1, hits give low values 0.973 | S. cerevisiae deletion strains, locus YDR477W, strain SNF1, hits give low values 0.929 | S. cerevisiae deletion strains, locus YER123W, strain YCK3, hits give low values 0.809 | S. cerevisiae deletion strains, locus YER133W, strain GLC7, hits give low values 0.936 | S. cerevisiae deletion strains, locus YFL009W, strain cdc4, hits give low values 0.968 | S. cerevisiae deletion strains, locus YFL029C, strain CAK1, hits give low values 0.97 | S. cerevisiae deletion strains, locus YFR003C, strain YPI1, hits give low values 0.983 | S. cerevisiae deletion strains, locus YFR019W, strain FAB1, hits give low values 0.862 | S. cerevisiae deletion strains, locus YFR028C, strain CDC14, hits give low values 0.969 | S. cerevisiae deletion strains, locus YGR040W, strain KSS1, hits give low values 0.89 | S. cerevisiae deletion strains, locus YGR052W, strain FMP48, hits give low values 0.977 | S. cerevisiae deletion strains, locus YGR092W, strain DBF2, hits give low values 0.826 | S. cerevisiae deletion strains, locus YHR079C, strain IRE1, hits give low values 0.854 | S. cerevisiae deletion strains, locus YHR082C, strain KSP1, hits give low values 0.905 | S. cerevisiae deletion strains, locus YHR205W, strain SCH9, hits give low values 0.776 | S. cerevisiae deletion strains, locus YIL147C, strain SLN1, hits give low values 0.98 | S. cerevisiae deletion strains, locus YJL095W, strain BCK1, hits give low values 0.903 | S. cerevisiae deletion strains, locus YJL128C, strain PBS2, hits give low values 0.978 | S. cerevisiae deletion strains, locus YJL157C, strain FAR1, hits give low values 0.878 | S. cerevisiae deletion strains, locus YJR016C, strain ILV3, hits give low values 0.983 | S. cerevisiae deletion strains, locus YJR066W, strain TOR1 (second series), hits give low values 0.905 | S. cerevisiae deletion strains, locus YJR066W, strain TOR1, hits give low values 0.865 | S. cerevisiae deletion strains, locus YKL048C, strain ELM1, hits give low values 0.877 | S. cerevisiae deletion strains, locus YKL067W, strain YNK1, hits give low values 0.901 | S. cerevisiae deletion strains, locus YKL101W, strain HSL1, hits give low values 0.883 | S. cerevisiae deletion strains, locus YKL193C, strain SDS22, hits give low values 0.982 | S. cerevisiae deletion strains, locus YKL203C, strain TOR2, hits give low values 0.937 | S. cerevisiae deletion strains, locus YLR113W, strain HOG1, hits give low values 0.902 | S. cerevisiae deletion strains, locus YLR133W, strain CKI1, hits give low values 0.868 | S. cerevisiae deletion strains, locus YLR403W, strain SFP1, hits give low values 0.843 | S. cerevisiae deletion strains, locus YML070W, strain DAK1, hits give low values 0.914 | S. cerevisiae deletion strains, locus YMR001C, strain CDC5, hits give low values 0.98 | S. cerevisiae deletion strains, locus YMR205C, strain PFK2 (second series), hits give low values 0.935 | S. cerevisiae deletion strains, locus YMR277W, strain FCP1, hits give low values 0.975 | S. cerevisiae deletion strains, locus YNL006W, strain LST8, hits give low values 0.981 | S. cerevisiae deletion strains, locus YNL020C, strain ARK1, hits give low values 0.853 | S. cerevisiae deletion strains, locus YNL161W, strain CBK1, hits give low values 0.985 | S. cerevisiae deletion strains, locus YNL183C, strain NPR1, hits give low values 0.919 | S. cerevisiae deletion strains, locus YNL207W, strain RIO2, hits give low values 0.99 | S. cerevisiae deletion strains, locus YNL222W, strain SSU72, hits give low values 0.978 | S. cerevisiae deletion strains, locus YNL307C, strain MCK1 (second series), hits give low values 0.77 | S. cerevisiae deletion strains, locus YOL078W, strain AVO1, hits give low values 0.977 | S. cerevisiae deletion strains, locus YOL136C, strain PFK27, hits give low values 0.899 | S. cerevisiae deletion strains, locus YOR061W, strain CKA2, hits give low values 0.875 | S. cerevisiae deletion strains, locus YOR119C, strain RIO1, hits give low values 0.977 | S. cerevisiae deletion strains, locus YOR231W, strain MKK1, hits give low values 0.915 | S. cerevisiae deletion strains, locus YOR329C, strain SCD5, hits give low values 0.981 | S. cerevisiae deletion strains, locus YPL031C, strain PHO85, hits give low values 0.916 | S. cerevisiae deletion strains, locus YPL153C, strain RAD53, hits give low values 0.921 | S. cerevisiae deletion strains, locus YPL204W, strain HRR25, hits give low values 0.883 | S. cerevisiae deletion strains, locus YPL209C, strain IPL1, hits give low values 0.988 | S. cerevisiae deletion strains, locus YPL256C, strain CLN2, hits give low values 0.897 | S. cerevisiae deletion strains, locus YPR025C, strain CCL1, hits give low values 0.977 | S. cerevisiae deletion strains, locus YPR106W, strain ISR1, hits give low values 0.977 | S. cerevisiae deletion strains, locus YPR111W, strain DBF20, hits give low values 0.964 | S. cerevisiae deletion strains, strain NNK1, hits give low values 0.974 | S. cerevisiae deletion strains, strain TSCII, hits give low values 0.989
